Several values for one entry are separate records, joined by “and”; a condition that tells them apart may be missing. Equal entries are not always repeated. The source holds several records for some structures; these can differ, active in one and inactive in another. Activity calls are given as the source filed them. Rule for the calls: active = hit-call score of the fitted dose curve at least 0.9, where 1 is the maximum; inactive = score below 0.9.
Legend:
[1] = read-out: Transforming growth factor beta 1 (TGFb1), TGFB1 (gene 7040); assay: BSK_KF3CT_TGFb1: BioMAP Diversity Plus: KF3CT Assay for Transforming growth factor beta 1 (TGFb1) Biomarker Activity (AID 2283072); conditions: primary human keratinocytes with fibroblasts; actives raise or lower the signal
How it was run: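 KF3CT co-culture (keratinocytes + fibroblasts), 24 h exposure → TGF-b1 ELISA → bidirectional fit, DMSO = baseline. Parallel SRB total-protein staining (0.1% SRB, 10% TCA fixation, 560 nm) for cytotoxicity.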

[2] = read-out: C-C motif chemokine 2 (Homo sapiens) (UniProt P13500); assay: BSK_KF3CT_MCP1: BioMAP Diversity Plus: KF3CT Assay for Monocyte Chemoattractant Protein 1 (MCP1/CCL2) Biomarker Activity (AID 2283073); conditions: primary human keratinocytes with fibroblasts; actives raise or lower the signal
How it was run: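 KF3CT skin co-culture (keratinocytes/foreskin fibroblasts), 24 h post-dose; MCP-1 by ELISA; gain/loss of signal fit bidirectionally vs DMSO baseline.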

[3] = read-out: Matrix Metallopeptidase 9 (MMP9), MMP9 (gene 4318); assay: BSK_KF3CT_MMP9: BioMAP Diversity Plus: KF3CT Assay for Matrix Metallopeptidase 9 (MMP9) Biomarker Activity (AID 2283074); conditions: primary human keratinocytes with fibroblasts; actives raise or lower the signal;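 for AC50: MMP9 protein level quantified by ELISA in the co-culture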
How it was run: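 MMP-9 quantified by ELISA after 24 h chemical treatment of primary human skin keratinocyte/fibroblast co-cultures; gain or loss fitted against DMSO, with parallel SRB staining (0.1% SRB, 560 nm) for overt cytotoxicity.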

[4] = read-out: urokinase plasminogen activator (uPA), PLAU (gene 5328); assay: BSK_KF3CT_uPA: BioMAP Diversity Plus: KF3CT Assay for urokinase plasminogen activator (uPA) Biomarker Activity (AID 2283075); conditions: primary human keratinocytes with fibroblasts; actives raise or lower the signal
How it was run: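 ELISA read-out of uPA 24 h after dosing human skin keratinocytes co-cultured with foreskin fibroblasts. Signal change fitted both ways relative to DMSO; sulforhodamine B on parallel cultures marks overt cytotoxicity.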

[5] = read-out: CD40, CD40 (gene 958); assay: BSK_LPS_CD40: BioMAP Diversity Plus: LPS Assay for CD40 Biomarker Activity (AID 2283076); conditions: primary human HUVEC with PBMC; actives raise or lower the signal
How it was run: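 ELISA readout of CD40 in HUVEC/PBMC co-culture (BSK_LPS system), 24 h post-dosing; bidirectional curve fit, DMSO baseline; parallel SRB total-protein staining for cytotoxicity.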

[6] = read-out: E-selectin (Homo sapiens) (UniProt P16581); assay: BSK_LPS_Eselectin: BioMAP Diversity Plus: LPS Assay for Eselectin Biomarker Activity (AID 2283077); conditions: primary human HUVEC with PBMC; actives raise or lower the signal
How it was run: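 ELISA readout of E-selectin, 24 h post-dose, HUVEC + PBMC co-culture (LPS system). Gain or loss of signal vs DMSO baseline, bidirectional fit.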

[7] = read-out: Interleukin-8 (IL8), CXCL8 (gene 3576); assay: BSK_LPS_IL8: BioMAP Diversity Plus: LPS Assay for Interleukin-8 (IL8) Biomarker Activity (AID 2283078); conditions: primary human HUVEC with PBMC; actives raise or lower the signal
How it was run: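 HUVEC + PBMC co-culture, LPS-activated; test chemicals dosed, IL-8 read by ELISA at 24 h. Bidirectional curve fit vs DMSO baseline (gain or loss of signal).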

[8] = BSK_LPS_SRB: Viability Assessment in the BioMAP Diversity Plus: LPS Assay (AID 2283079); conditions: primary human HUVEC with PBMC;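 note: total protein by sulforhodamine B absorbance as a cytotoxicity measure; measured one day after compound addition; fitted in both directions against DMSO so loss or gain of signal counts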
How it was run: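 HUVEC + PBMC co-culture, LPS-stimulated; compound 24 h. 10% TCA fix, 0.1% SRB stain, A560. Bidirectional fit vs DMSO.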

[9] = read-out: Interleukin-1 alpha (IL1a), IL1A (gene 3552); assay: BSK_LPS_IL1a: BioMAP Diversity Plus: LPS Assay for Interleukin-1 alpha (IL1a) Biomarker Activity (AID 2283080); conditions: primary human HUVEC with PBMC; actives raise or lower the signal
How it was run: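 HUVEC/PBMC co-culture, LPS system; 24 h after dosing; IL-1a by ELISA; gain or loss of signal fitted bidirectionally vs DMSO baseline.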

[10] = read-out: Monocyte Chemoattractant Protein-1 (MCP1), CCL2 (gene 6347); assay: BSK_LPS_MCP1: BioMAP Diversity Plus: LPS Assay for Monocyte Chemoattractant Protein-1 (MCP1) Biomarker Activity (AID 2283081); conditions: primary human HUVEC with PBMC; actives raise or lower the signal;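 for AC50: secreted MCP-1 protein quantified by ELISA in culture supernatant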
How it was run: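 ELISA read-out of MCP-1 after 24 h chemical dosing of a human umbilical vein endothelial cell/peripheral blood mononuclear cell co-culture stimulated with LPS. Gain or loss of signal fitted relative to DMSO controls.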

[11] = BSK_LPS_PGE2: BioMAP Diversity Plus: LPS Assay for Prostaglandin E2 (PGE2) Biomarker Activity (AID 2283082); conditions: primary human HUVEC with PBMC; actives raise or lower the signal;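 for AC50: secreted prostaglandin E2 measured by ELISA in LPS-stimulated co-culture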
How it was run: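 Compounds were added to the LPS co-culture of endothelium and PBMC, and PGE2 was measured by ELISA after 24 h. Responses in either direction were fitted with DMSO as baseline.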

[12] = read-out: Macrophage colony-stimulating factor (MCSF), CSF1 (gene 1435); assay: BSK_LPS_MCSF: BioMAP Diversity Plus: LPS Assay for Macrophage colony-stimulating factor (MCSF) Biomarker Activity (AID 2283083); conditions: primary human HUVEC with PBMC; actives raise or lower the signal
How it was run: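 HUVEC + PBMC co-culture (human primary), 24 h post-dose; M-CSF by ELISA; gain/loss of signal fitted bidirectionally vs DMSO baseline.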

[13] = read-out: Tissue Factor, F3 (gene 2152); assay: BSK_LPS_TissueFactor: BioMAP Diversity Plus: LPS Assay for Tissue Factor Biomarker Activity (AID 2283084); conditions: primary human HUVEC with PBMC; actives raise or lower the signal
How it was run: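 HUVEC/PBMC co-culture, LPS-activated; CD142 ELISA read 24 h post-dose; bidirectional curve fit vs DMSO negative control.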

[14] = read-out: Tumor necrosis factor (Homo sapiens) (UniProt P01375); assay: BSK_LPS_TNFa: BioMAP Diversity Plus: LPS Assay for Tumour Necrosis Factor alpha (TNFa) Biomarker Activity (AID 2283085); conditions: primary human HUVEC with PBMC; actives raise or lower the signal;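 for AC50: TNFa protein level quantified by ELISA in the co-culture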
How it was run: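 Cells (umbilical vein endothelium plus peripheral blood mononuclear cells) were dosed with chemical, incubated 24 h, then TNFa was quantified by ELISA; values derive from bidirectional fitting with DMSO as baseline.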

[15] = read-out: Vascular cell adhesion molecule 1 (VCAM1), VCAM1 (gene 7412); assay: BSK_LPS_VCAM1: BioMAP Diversity Plus: LPS Assay for Vascular cell adhesion molecule 1 (VCAM1) Biomarker Activity (AID 2283086); conditions: primary human HUVEC with PBMC; actives raise or lower the signal
How it was run: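 Cells are dosed in an LPS-stimulated endothelial/mononuclear co-culture and, after 24 h, VCAM-1 is quantified by ELISA. Activity in either direction is fitted relative to the DMSO negative control.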

[16] = read-out: CD38, CD38 (gene 952); assay: BSK_SAg_CD38: BioMAP Diversity Plus: SAg Assay for CD38 Biomarker Activity (AID 2283087); conditions: primary human HUVEC with PBMC; actives raise or lower the signal
How it was run: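 CD38 quantified by ELISA (fluorescence) in a superantigen-activated endothelial cell–PBMC co-culture at 24 h post-dose. Activity fitted in both directions relative to DMSO; parallel SRB and Alamar Blue cytotoxicity read-outs.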

[17] = read-out: CD40, CD40 (gene 958); assay: BSK_SAg_CD40: BioMAP Diversity Plus: SAg Assay for CD40 Biomarker Activity (AID 2283088); conditions: primary human HUVEC with PBMC; actives raise or lower the signal
How it was run: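 HUVEC/PBMC co-culture, 24 h post-dose; CD40 by ELISA, fluorescence intensity; bidirectional fit vs DMSO negative control.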

[18] = read-out: CD69, CD69 (gene 969); assay: BSK_SAg_CD69: BioMAP Diversity Plus: SAg Assay for CD69 Biomarker Activity (AID 2283089); conditions: primary human HUVEC with PBMC; actives raise or lower the signal;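 for AC50: cell surface CD69 protein quantified by ELISA with fluorescence detection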
How it was run: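 Primary human vascular co-culture (umbilical vein endothelium with peripheral blood mononuclear cells) exposed to test chemical for 24 h. CD69 levels quantified by fluorescence ELISA; DMSO served as negative control for bidirectional fitting.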

[19] = read-out: Monocyte Chemoattractant Protein-1 (MCP1), CCL2 (gene 6347); assay: BSK_SAg_MCP1: BioMAP Diversity Plus: SAg Assay for Monocyte Chemoattractant Protein-1 (MCP1) Biomarker Activity (AID 2283090); conditions: primary human HUVEC with PBMC; actives raise or lower the signal
How it was run: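 Values derive from bidirectional fitting of ELISA-measured MCP1 against DMSO controls. Readings were taken 24 h after dosing human vascular endothelial cells co-cultured with peripheral blood mononuclear cells under superantigen stimulation.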

Measured: AC50

Chain of Tumor necrosis factor (Homo sapiens) (P01375 whole entry, looked up): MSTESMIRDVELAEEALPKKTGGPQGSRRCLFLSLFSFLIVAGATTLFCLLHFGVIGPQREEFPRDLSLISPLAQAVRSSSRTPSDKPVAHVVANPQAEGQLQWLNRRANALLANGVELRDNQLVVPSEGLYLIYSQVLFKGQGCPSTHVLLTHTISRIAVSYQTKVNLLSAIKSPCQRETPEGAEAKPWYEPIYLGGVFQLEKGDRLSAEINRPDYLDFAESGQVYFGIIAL
Chain of E-selectin (Homo sapiens) (P16581 whole entry, looked up): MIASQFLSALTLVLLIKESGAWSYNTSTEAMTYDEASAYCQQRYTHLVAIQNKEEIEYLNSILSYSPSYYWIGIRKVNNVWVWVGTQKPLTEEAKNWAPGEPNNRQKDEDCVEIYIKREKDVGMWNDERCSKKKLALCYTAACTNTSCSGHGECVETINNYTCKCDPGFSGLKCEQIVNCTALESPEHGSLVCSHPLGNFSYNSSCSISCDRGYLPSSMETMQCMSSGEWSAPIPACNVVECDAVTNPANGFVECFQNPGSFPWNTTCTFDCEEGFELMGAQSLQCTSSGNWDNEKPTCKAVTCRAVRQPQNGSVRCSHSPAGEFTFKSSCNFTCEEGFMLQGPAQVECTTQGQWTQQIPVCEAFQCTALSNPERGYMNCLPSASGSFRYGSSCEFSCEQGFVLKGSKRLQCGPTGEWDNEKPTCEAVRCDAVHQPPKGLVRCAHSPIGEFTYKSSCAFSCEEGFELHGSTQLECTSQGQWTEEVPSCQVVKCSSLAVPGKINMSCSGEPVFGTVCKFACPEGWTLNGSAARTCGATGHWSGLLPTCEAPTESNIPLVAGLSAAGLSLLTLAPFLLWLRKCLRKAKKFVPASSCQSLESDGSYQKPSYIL

O=P(OCCCl)(OCCCl)OCCCl
inactive: all assays above

N#CC(Br)Br
not listed: [2]
inactive: all other assays above

[O-][Cl+]O
not listed: [2] | [3] | [19]
inactive: all other assays above

c1ccc2c(c1)-c1cccc3cccc-2c13
active: [3] 28.9 µM | [14] 4.36 µM | [17] 31.2 µM
not listed: [2] | [13]
inactive: all other assays above

[As]#[In]
not listed: [2] | [19]
inactive: all other assays above

CN(C)C(=O)Nc1ccc(Cl)cc1
not listed: [2] | [3] | [13] | [19]
inactive: all other assays above

CCN(CC)N=O
not listed: [2] | [13]
inactive: all other assays above

Cc1cccc(N)c1N
active: [5] 7.51 µM | [7] 20 µM | [11] 20 µM | [12] 7.16 µM | [15] 14.3 µM
not listed: [3] | [19]
inactive: all other assays above

Cn1cc(-c2ccccc2)c(=O)c(-c2cccc(C(F)(F)F)c2)c1
active: [11] 2.7 µM
not listed: [3]
inactive: all other assays above

CCCSC(=O)N(CCC)CCC
not listed: [2] | [3] | [13] | [19]
inactive: all other assays above

Brc1ccc(Oc2ccccc2)cc1
not listed: [3] | [13] | [19]
inactive: all other assays above

CCNS(=O)(=O)C(F)(F)C(F)(F)C(F)(F)C(F)(F)C(F)(F)C(F)(F)C(F)(F)C(F)(F)F
inactive: [4] | [5] | [6] | [7] | [8] | [9] | [10] | [11] | [12] | [14] | [15]
active: [1] 19.3 µM | [3] 29.6 µM and 40.2 µM and 36.2 µM | [4] 50.5 µM and 47.5 µM | [5] 46.1 µM and 42.2 µM | [7] 30 µM | [8] 44.2 µM and 46 µM | [10] 48.8 µM and 51.7 µM | [12] 49 µM | [14] 1.1 µM | [15] 30 µM | [16] 19.3 µM and 48.6 µM and 30 µM | [17] 12.2 µM and 36.6 µM and 30.4 µM | [18] 5.71 µM and 24.7 µM and 20.2 µM

Nc1ccc(N=Nc2ccccc2)cc1
active: [3] 20 µM | [11] 3.55 µM | [14] 6.01 µM | [15] 14.2 µM
not listed: [2] | [13]
inactive: all other assays above

Nc1ccc([N+](=O)[O-])cc1
not listed: [2] | [3]
inactive: all other assays above

Source: PubChem BioAssay (EPA / NIEHS)
